Screening results as filed in PubChem BioAssay.
M1 ag = human M1 muscarinic receptor agonists, primary screen, Fluo-8 calcium fluorescence, CHO-K1 cells, HTS. Muscarinic acetylcholine receptor M1 (Homo sapiens), P11229. CHO-K1 hM1, agonist mode; 0% DMSO, 100% acetylcholine EC100. activation, % at 3 µM. 360,000 tested, 0.33% active;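 active = activation above the run's mean compound activation plus 3 SD, cut at about 16% in these data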;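 note: peak over basal fluorescence ratio within a 140 s kinetic read after compound addition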
Target sequence (P11229 whole entry, looked up): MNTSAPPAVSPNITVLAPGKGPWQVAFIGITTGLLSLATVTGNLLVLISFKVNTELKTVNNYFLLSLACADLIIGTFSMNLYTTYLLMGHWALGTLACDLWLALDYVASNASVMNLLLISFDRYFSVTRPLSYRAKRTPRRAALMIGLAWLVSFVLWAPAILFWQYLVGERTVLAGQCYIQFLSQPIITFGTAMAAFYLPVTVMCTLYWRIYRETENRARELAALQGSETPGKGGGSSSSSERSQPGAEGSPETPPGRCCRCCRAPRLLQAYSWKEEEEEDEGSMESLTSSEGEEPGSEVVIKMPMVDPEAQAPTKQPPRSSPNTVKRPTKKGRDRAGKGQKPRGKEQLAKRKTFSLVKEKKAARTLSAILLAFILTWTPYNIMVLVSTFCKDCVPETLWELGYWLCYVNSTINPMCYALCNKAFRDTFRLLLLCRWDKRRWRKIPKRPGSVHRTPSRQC
CHO-K1 Ca PAM = nonselective calcium activators in parental CHO-K1 cells, primary screen, counter-screen for M1 PAM project, cell-based, Fluo-8 calcium fluorescence, full deck, 1536-well; activation, % at 3 µM; ATP EC20; 0% at ATP EC20, 100% at ATP max; 360,000 tested, 0.02% active;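 active = activation above the run cutoff, the mean activation of all test compounds plus 3 SD, cut at about 40% in these data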;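 note: peak over basal fluorescence ratio in a 140 s read after ATP addition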
CHRM1 antagonist = human M1 muscarinic receptor antagonists, primary screen, CHO-K1 cells, Fluo-8 calcium fluorescence, 1536-well; Muscarinic acetylcholine receptor M1 (Homo sapiens), P11229; CHO-K1 hM1, ACh EC80 antagonist; inhibition, % at 3 µM; 360,000 tested, 1.3% active;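 active = percent inhibition above its own plate's cutoff, namely the mean of that plate's compound wells plus 3 SD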;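 note: peak over basal fluorescence ratio during 140 s after agonist addition; 0% = ACh EC80 plus DMSO and 100% = DMSO alone without agonist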
CHRM1 PAM = human M1 muscarinic receptor positive allosteric modulators, primary screen, CHO-K1 cells, Fluo-8 calcium fluorescence, 1536-well; Muscarinic acetylcholine receptor M1 (Homo sapiens), P11229; CHO-K1 hM1, ACh EC20; 0% = ACh EC20, 100% = maximal ACh; activation, % at 3 µM; 360,000 tested, 0.088% active; AID 588819, 2011; in the data active = activation above about 19%, passing the limit was not always enough
CHO-K1 Ca ag = counter-screen for M1 agonists: effect in parental CHO-K1 cells; activation, % at 3 µM; 360,000 tested, 0.48% active; Fluo-8 calcium fluorescence; scaled to maximal ATP response, vehicle zero; in the data active = activation above about 15%;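 note: untransfected CHO-K1 host cells lacking M1 receptor as counterscreen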
CHO-K1 Ca antag = M1 antagonist counterscreen hit in parental CHO-K1 cells; ATP-induced calcium, Fluo-8 fluorescence; 360,000 tested, 0.6% active; AID 602250; inhibition, % at 3 µM;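 active = inhibition above a per-plate cutoff, the plate's mean sample inhibition plus 3 SD, cut at about 24% in these data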;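 note: 0% = DMSO plus EC80 ATP and 100% = DMSO alone without ATP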
* marks the source's active call; other numbers are inactive results. An excerpt weighted towards active compounds, which were near 2.3% of everything screened.

SMILES | M1 ag | CHO-K1 Ca PAM | CHRM1 antagonist | CHRM1 PAM | CHO-K1 Ca ag | CHO-K1 Ca antag
O=C(NCC1CCCO1)C1CCC(=O)N1Cc1ccccc1Cl (stereo not given) | 0 | -5 | 6 | 1 | 0 | 25*
CCN(CC)C(=O)Cn1cnc2sc(C(=O)N3CCN(Cc4ccc5c(c4)OCO5)CC3)c(C)c2c1=O | -4 | 13 | -9 | 6 | 2 | -5
COc1ccc(NC(=O)COc2ccccc2C(N)=O)cc1S(=O)(=O)N1CCCCC1 | -1 | 12 | -17 | 14 | 1 | -5
COc1ccc(Br)cc1CN(C)C(=O)CNC(=O)c1ccc2ccccc2c1 | -4 | -3 | 29* | -16 | 3 | -11
N/C(Cc1ccc(Cl)cc1)=N\OC(=O)c1ccccc1 | -4 | 19 | -10 | -2 | 1 | -7
CCN(CC)C(=O)c1ccc(NS(=O)(=O)c2ccc3[nH]c(=O)[nH]c3c2)cc1 | 0 | 1 | 10 | -3 | 2 | 1
CC(C)c1ccc(-n2c(-c3ccccc3)c[n+]3c2CCc2ccccc2-3)cc1 | -13 | 1 | 26 | -21 | 11 | 32*
Cc1ccc(C)c(NC(=O)C(NCC(C)(C)N2CCOCC2)c2ccccc2)c1 (stereo not given) | -8 | 17 | 92* | -27 | 1 | -10
CCc1nc2ccc(C(=O)NCCOc3ccc(OC)cc3)cn2c1N(C)Cc1ccc(OC)cc1 | -6 | 6 | 30* | -20 | 4 | 7
Cn1c(N)c(C(=O)CSc2nc(C3CC3)n(-c3ccccc3)n2)c(=O)n(C)c1=O | 22* | 14 | -13 | 4 | 2 | -15
COc1cc2c(cc1NC(=O)c1cc(-c3ccccn3)nc3ccccc13)oc1ccccc12 | -6 | 19 | -1 | 11 | 0 | -8
C=C(C)COc1ccc2oc(C)c(C(=O)OCCOC)c2c1 | -4 | 8 | 1 | -1 | 0 | 1
COc1cc(OC)c(OC)cc1CCC(C)NCCC(c1ccccc1)c1ccccc1 (stereo not given) | -9 | -4 | 74* | -35 | 5 | 14
S=c1[nH]nc(Cc2ccccc2)n1Cc1ccco1 | -13 | 8 | 92* | -33 | 1 | -16
CCOCCCNc1ncnc2c1[nH]c1ccccc12 | -1 | 2 | 18 | -9 | 6 | 4
CN1CCN(C(=O)c2ccccc2N(Cc2ccccc2)S(=O)(=O)c2ccccc2)CC1 | 28* | -7 | 3 | -7 | 1 | -8
COc1ccc(N2CCN(c3nc(NCCO)nc(N4CCOCC4)n3)CC2)cc1 | 0 | -8 | -4 | 12 | 1 | 27*
O=C(c1ccc2c(c1)OCO2)C1CCCN(Cc2ccc(OC(F)F)cc2)C1 (stereo not given) | 0 | 4 | 91* | -24 | 9 | -5
COc1ccc(-n2c(-c3ccc(Br)cc3)c[n+]3c2CCc2ccccc2-3)cc1 | -10 | 20 | 44* | -28 | 0 | 0
COc1ccc(N2CC(O)(c3ccc(F)cc3)[N+]3=C2CCCC3)cc1 (stereo not given) | -9 | -11 | 47* | -23 | 0 | 2
COc1ccc(NC(=O)CNC(=O)c2nn(-c3ccc(OC)c(OC)c3)c(=O)c3ccccc23)c(OC)c1 | 0 | 1 | 1 | 3 | 7 | -7
CS(=O)(=O)c1ccc2nc(NC(=O)Nc3cccc(Cl)c3)sc2c1 | 6 | -9 | 33* | -14 | 16* | 12
CC(=O)NC(=S)Nc1ccc(NC(=S)NC(=O)/C=C/c2ccco2)cc1 | 25* | 38 | -7 | 15 | 12 | -11
O=C(NCc1ccc2c(c1)OCO2)c1ccc2c(c1)N(Cc1c(F)cccc1Cl)C(=O)CS2 | -12 | 4 | 40* | -26 | 0 | 4
